An excerpt weighted towards active compounds, which were near 7.9% of everything screened.
SW480 rereplic – induces DNA re-replication in SW480 colon adenocarcinoma cells | SW480 DNA re-replication, Hoechst DNA content imaging, 48 h | Potency, µM (doses to about 46.1 µM), inactives show top-dose re-replication activation, most hits filed as activators | hit rate 1.8% among 340,000 | AID 624297; further: % of control where 0% means no effect; nearly all actives have a fitted effect of over 55% in size
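Hoechst fluorescence of nuclei (405 nm excitation, 500-530 nm emission) measured by plate-scanning imager after 48 hr compound exposure at 37 C; re-replication scored as increased number of nuclei with elevated intensity.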
MCF10A rereplic – inducers of DNA re-replication in MCF 10A breast cells. MCF 10A DNA re-replication, Hoechst nuclear intensity, 48 h. Potency, µM (titrated, usually from 46.1 µM), for inactives: top-dose activity, positive = re-replication, actives largely listed as activators. hit rate 2.9% among 350,000. AID 624296; further: % of control where 0% means no effect; nearly all actives have a fitted effect of over 50% in size
HT1080 IDH1KD tx – toxicity to HT-1080 IDH1 knockdown cells (counter line); HT-1080 IDH1 knockdown viability, ATP luminescence, 48 h; Potency, µM (doses to about 46.1 µM), without a hit: top-dose activity, negative = toxicity, hits mostly cytotoxic; hit rate 2% among 360,000;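 further: 0% = DMSO wells and -100% = cell-free medium wells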
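Luminescent ATP read-out (CellTiter-Glo, 10 min at room temperature) after 48 h compound exposure at 37 °C gave viability of IDH1-knockdown HT-1080 cells. Activity was normalised to DMSO and cell-free wells, then fitted as concentration-response curves.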
HT1080NT lethal – kills 2HG-producing HT-1080-NT fibrosarcoma cells; HT-1080-NT fibrosarcoma viability, CellTiter-Glo ATP luminescence, 48 h; Potency, µM (top dose mostly 46.1 µM), without a hit: at the highest dose activity, negative = less viability, actives largely listed as cytotoxic; hit rate 1.6% among 360,000;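 further: NT is the 2HG producing partner of a matched IDH1 knockdown line; 0% = DMSO-treated cells and -100% = media-only wells without cells; nearly all actives have a fitted effect of over 55% in size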
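Compounds were tested in concentration-response format on HT-1080-NT cells for 48 hours at 37 degrees C. Cell viability came from CellTiter-Glo luminescence; curves were classified by r2, response magnitude and activity.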
KB-V1 MDR tox – KB-V1 MDR subline cytotoxicity | KB-V1 MDR cells viability, CellTiter-Glo, 72 h | Potency, µM (top dose mostly 46.1 µM), hits mostly cytotoxic | hit rate 3.4% among 400,000 | AID 1347076; further: on the % scale 0 is the no-effect control and ±100 the full control effect; nearly all actives have a fitted effect of over 60% in size
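Drug-selected KB-V1 cells, grown in DMEM lacking phenol red with 10% FBS, receive compound titrations; after three days at 37 degrees C, surviving cell ATP is quantified by CellTiter-Glo luminescence and responses normalized and curve-fitted.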
KB-3-1 tox – KB-3-1 parental cell cytotoxicity; KB-3-1 viability, CellTiter-Glo ATP luminescence, 72 h; Potency, µM (top dose mostly 46.1 µM), usual class: cytotoxic; hit rate 1.4% among 400,000; further: on the % scale 0 is the no-effect control and ±100 the full control effect; nearly all actives have a fitted effect of over 60% in size
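KB-3-1 parental drug-naive adenocarcinoma cells in DMEM/10% FBS, incubated 72 h at 37 C with pin-transferred compounds across a concentration series. Viability by CellTiter-Glo luminescence; concentration-response curves fitted after normalization.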
An asterisk follows results filed as active; i = inactive; ? = inconclusive; / = no result given; ! = not active in a repeat; [ ] = remark or other dose. The call rests on the fitted dose curve; in most records, active means well fitted curve in the direction sought with a large enough effect; inconclusive means small, poorly fitted or top-dose-only effect, or another doubt; inactive means no such curve, though single readings can be large; an effect the other way counts as inactive or inconclusive. Potency means the concentration at half of the fitted maximal effect.

SMILES | SW480 rereplic | MCF10A rereplic | HT1080 IDH1KD tx | HT1080NT lethal | KB-V1 MDR tox | KB-3-1 tox
CN(C)CCN(C)Cc1c2ccccc2c(CN(C)CCN(C)C)c2ccccc12 | ? | ? | 21µM* | ? | i | i
Cc1cccc(Nc2ncnc(N)c2[N+](=O)[O-])n1 | 0% | 0% | -10% | 13% | i | i
O=C(COC(=O)C1(c2ccc(F)cc2)CCCC1)NC1CC1 | -5% | 5% | -6% | 0%[9.24 µM] | i | i
CCOc1ccc(N2C(=O)/C(=C/c3ccccc3)N=C2SC)cc1 | 7% | 5.8µM* | 9% | 10% | i | i
Cn1ncc2c(Nc3ccccc3Cl)nc(Nc3ccccc3Cl)nc21 | 23% | 18µM* | ? | ? | i | i
CC1=Nc2cc(C(=O)NCCc3ccc(Cl)cc3)ccc2Sc2c(C)ccc(C)c21 | / | / | / | / | 1.6µM* | 2.6µM*
Cc1ccc2ccccc2c1COC(=O)c1nonc1N | 2% | -1% | -10% | -3% | i | i
CCOc1ccc(-c2nnn(CC#N)n2)cc1OC | ? | 10µM* | ? | ? | i | ?
COC(=O)c1cc(C#N)c(N2CCN(C)CC2)nc1C | -70% | 21µM* | 1% | 2% | i | i
CCC(CC)NCc1ccc2c(c1)c1ccccc1n2CC | 2% | 21µM* | -11% | -20% | ? | i
Cc1cc(C(=O)CCC(=O)N2CCN(c3ccccc3F)CC2)c(C)s1 | 37%[1.84 µM] | -7% | 13% | 9% | i | i
COc1ccc(-c2ccc(C)cc2)cc1[C@H]1[C@H]2C=CC[C@@H](C)[C@@H]2C(=O)N1Cc1ccccc1 | 1% | -3% | 3% | 2% | i | i
Cc1cc(/C=C(\C#N)C(=O)N2CCCCC2)cc(C)c1O | ? | ? | 18µM* | 16µM* | ? | 16µM*
C=CCn1c(SC(C)C(=O)c2c(N)n(C)c(=O)n(C)c2=O)nnc1-c1ccoc1C (stereo not given) | 2% | -11% | 0% | -1% | i | i
CSCC[C@H](NC(=O)c1cccc([N+](=O)[O-])c1C)c1nc2ccccc2[nH]1 | 13% | 3% | 1% | -9% | 16µM* | i
O=C(NCc1ccc(F)c(F)c1)C1CCC(=O)N(CC2CCCCC2)C1 (stereo not given) | 8% | 1% | 0% | -3% | i | i
COc1ccc(N2CCN(CC(=O)c3ccc(Cl)cc3)CC2)cc1 | -2% | 18µM* | 0% | 0% | ? | i
CCOc1ccc2ccccc2c1CNCCCN1CCOCC1 | / | / | -11% | -12% | i | i
Cc1ccc2c(c1)C1CN(C)CCC1N2Sc1ccccc1[N+](=O)[O-] (stereo not given) | ? | ? | ? | 16µM* | i | i
Cc1cccnc1Sc1c([N+](=O)[O-])ncn1C | -6% | -1% | ? | 0% | i | i
COc1ccc2nc(C)cc(N/N=C/c3ccc(F)cc3)c2c1 | 16µM* | 23µM* | 4.6µM* | 2.9µM* | ? | 26µM*
CCOC(=O)N1CCN(C(=O)CCSc2ccc(Cl)cc2)CC1 | -1% | 14% | 9% | 7% | 23µM* | i
Cc1[nH]c2ccccc2c1C(c1ccccn1)N1CCC(C(N)=O)CC1 (stereo not given) | 2%[9.22 µM] | ? | -17% | -4% | i | ?
COc1ccc(C(=O)NN=C2CCCC2)cc1OC | -8% | 1% | -25% | -15% | ? | i
O=C(O)Cc1ccc(NS(=O)(=O)c2ccc3ccccc3c2)cc1 | -10% | -1% | 10% | 0% | i | i
SMILES | SW480 rereplic | MCF10A rereplic | HT1080 IDH1KD tx | HT1080NT lethal | KB-V1 MDR tox | KB-3-1 tox
CC(=O)c1c(C)oc2c1C(=O)c1ccccc1C2=O | 7.3µM* | 22% | -5% | -1% | 6.5µM* | ?
O=C(Nc1nc(-c2ccc(Cl)s2)cs1)c1ccccc1 | -2%[9.22 µM] | ? | -19% | -4% | i | i
CC(=O)Nc1ccc(S(=O)(=O)NCc2ccc(C(=O)NCCCN3CCC(C)CC3)cc2)cc1 | ? | 10% | -2% | 2% | i | i
Cc1ccnc(NC(c2cccnc2)c2ccc3cccnc3c2O)c1 (stereo not given) | 3.3µM* | ? | ? | ? | ? | i
O=C(CN1CCN(c2nc(-c3ccc(Cl)cc3)cs2)CC1)NCc1ccco1 | 11% | 9.2µM* | -2% | -21% | i | i
Cc1ccccc1NS(=O)(=O)c1cc(C(=O)Nc2cccc([N+](=O)[O-])c2)ccc1C | -1% | ? | 21µM* | ? | 12µM* | ?
COc1ccc(CNC(=O)Nc2ccccc2)cc1 | 17% | 1% | 5% | 1% | i | i
Cc1nn(Cc2cccc(F)c2)c(C)c1NC(=O)c1c([N+](=O)[O-])c(C)nn1C | -2% | 4% | 19% | 2% | i | i
CCc1nc(=O)c(-c2ccccc2)c(C)n1-c1ccccc1 | -6% | 14% | 18% | ? | ? | i
CCCCNC(=O)c1c(N)[nH]c(C(=O)c2ccccc2)c1-c1ccccn1 | / | / | -2% | -3% | 21µM* | ?
COc1cc(F)ccc1S(=O)(=O)N1CCN(C23CC4CC(CC(C4)C2)C3)CC1 | 0% | 3% | -10% | -1% | i | ?
NC(=O)c1ccsc1NC(=O)COc1ccccc1 | -7% | 2% | ? | -24% | 13µM* | i
CCc1ccc(C(C)NC(=O)/C=C/c2ccc(Br)cc2)cc1 (stereo not given) | 18% | -5% | -14% | -3% | ? | i
CSCCC(NC(=O)COc1ccccc1)C(=O)NC1CCC(C)CC1 (stereo not given) | -2% | 14% | -2% | 5% | 8.2µM* | i
CC(C)CN(C(=O)CN1CCN(S(=O)(=O)c2ccc3ccccc3c2)CC1)c1c(N)n(CC(C)C)c(=O)[nH]c1=O | 0% | 7% | 17% | 11% | i | i

Screening data (PubChem BioAssay)
